# Assay results: PubChem BioAssay (Tox21)
# Inconclusive results are not listed. A number with no mark means an inactive call. The call rests on the fitted dose curve.
# Assay: qHTS assay for small molecule agonists of the p53 signaling pathway - cell viability (AID 651633);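 further: p53RE-bla HCT reporter cells with a stable beta-lactamase p53 reporter; nearly all actives have a fitted effect of over 30% in size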
# Conditions: p53RE-bla HCT-116 viability, ATP luminescence, 16 h; series mostly up to 83.3 µM; activity change, negative = cytotoxicity: at the top concentration
# How it was run: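 p53RE-bla cells, seeded at 4,000 per well and rested 5 h at 37 C/5% CO2, received compounds in DMSO for 16 h at 37 C. CellTiter-Glo was then added, and luminescence was read after 30 min at room temperature to gauge cytotoxicity.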
# On the % scale 0 is the no-effect control and ±100 the full control effect.
row,SMILES,"activity change, negative = cytotoxicity"
1,CC(C)=CCN1CC[C@]2(C)c3cc(O)ccc3C[C@H]1[C@H]2C,-8.11%
2,CNC(C)CC1CCCCC1 (centres undefined),-7.49%
3,COc1cc([C@@H]2c3cc4c(cc3[C@@H](O)[C@H]3COC(=O)[C@H]23)OCO4)cc(OC)c1O,15.9%
4,CN1CC[C@@]23CCCC[C@@H]2[C@@H]1Cc1ccc(O)cc13,14%
5,CNC(C)Cc1ccccc1 (centres undefined),10.6%
6,CN[C@@H](C)Cc1ccccc1,11.2%
7,CCCCNC(C)(C)[P+](=O)O,24.5%
8,O=c1ccc2cc(O[C@@H]3O[C@H](CO)[C@@H](O)[C@H](O)[C@H]3O)c(O)cc2o1,12.6% [at 39.1 µM]
9,C/C=C(\CC)C(=O)NC(N)=O,13.8%
10,Cc1nnc2n1-c1ccc(Cl)cc1C(c1ccccc1)=NC2,4.67%
11,N#CC(C#N)=Cc1cc(O)c(O)c(O)c1,-25.2%
12,CCCSc1cc(OC)c(CCN)cc1OC,-10.6% [at 95.3 µM]
13,Oc1ccc2c3c1O[C@H]1[C@@H](O)C=C[C@H]4[C@H](C2)NCC[C@@]341,6.35%
14,O=P1(N(CCCl)CCCl)NC(OO)CCO1 (centres undefined),8.36%
15,COC(=O)[C@H]1[C@@H](OC(=O)c2ccccc2)C[C@@H]2CC[C@H]1N2C,11.7%
16,O=C1CN=C(c2ccccc2)c2cc(Cl)ccc2N1,10.8%
17,C=C[C@H]1CN2CC[C@H]1C[C@H]2[C@H](OC(=O)OCC)c1ccnc2ccc(OC)cc12,-11.6%
18,CC(C)[C@H]1C(=O)N2CCC[C@H]2[C@]2(O)O[C@](NC(=O)[C@@H]3C[C@@H]4c5cccc6[nH]cc(c56)C[C@H]4N(C)C3)(C(C)C)C(=O)N12,-7.82%
19,C[C@]12CC[C@H]3[C@@H](CCC4=C(Cl)C(=O)CC[C@@]43C)[C@@H]1CC[C@@H]2O,-13.8%
